{
  "source": "the supplement of paper PMC6992640",
  "data": [
    {"system": "WHIM30 (cells of a triple-negative basal-like breast cancer xenograft)", "experiment": "cell viability of combination (% of vehicle); higher = less cytotoxic", "conditions": "1 µM; 72 h; partner dose: 10 nM", "procedure": "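PDX cells were treated for 72 h with each drug at 1 µM plus carfilzomib (10 nM; 100 nM for WHIM2). Luciferase viability is expressed as percent of vehicle.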", "values": [
      {"smiles": "CO[C@H]1/C=C/O[C@@]2(C)Oc3c(C)c(O)c4c(O)c(c(/C=N/N5CCN(C6CCCC6)CC5)c(O)c4c3C2=O)NC(=O)/C(C)=C\\C=C\\[C@H](C)[C@H](O)[C@@H](C)[C@@H](O)[C@@H](C)[C@H](OC(C)=O)[C@@H]1C", "note": "[Rifapentine] + CC(C)C[C@H](NC(=O)[C@H](CCc1ccccc1)NC(=O)CN1CCOCC1)C(=O)N[C@@H](Cc1ccccc1)C(=O)N[C@@H](CC(C)C)C(=O)[C@@]1(C)CO1 [Carfilzomib]", "cell viability of combination": 21.9},
      {"smiles": "CNC(=O)c1cc(Oc2ccc(NC(=O)Nc3ccc(Cl)c(C(F)(F)F)c3)cc2)ccn1", "note": "[Sorafenib] + CC(C)C[C@H](NC(=O)[C@H](CCc1ccccc1)NC(=O)CN1CCOCC1)C(=O)N[C@@H](Cc1ccccc1)C(=O)N[C@@H](CC(C)C)C(=O)[C@@]1(C)CO1 [Carfilzomib]", "cell viability of combination": 18},
      {"smiles": "COc1cc2c(Oc3ccc4[nH]c(C)cc4c3F)ncnc2cc1OCCCN1CCCC1", "note": "[Cediranib (AZD217)] + CC(C)C[C@H](NC(=O)[C@H](CCc1ccccc1)NC(=O)CN1CCOCC1)C(=O)N[C@@H](Cc1ccccc1)C(=O)N[C@@H](CC(C)C)C(=O)[C@@]1(C)CO1 [Carfilzomib]", "cell viability of combination": 11.6},
      {"smiles": "CC(=O)c1cc2c(o1)C(=O)c1ccccc1C2=O", "note": "[Napabucasin] + CC(C)C[C@H](NC(=O)[C@H](CCc1ccccc1)NC(=O)CN1CCOCC1)C(=O)N[C@@H](Cc1ccccc1)C(=O)N[C@@H](CC(C)C)C(=O)[C@@]1(C)CO1 [Carfilzomib]", "cell viability of combination": 5.17},
      {"smiles": "COc1ccccc1OCCNCC(O)COc1cccc2[nH]c3ccccc3c12", "note": "(stereo not given) [Carvedilol] + CC(C)C[C@H](NC(=O)[C@H](CCc1ccccc1)NC(=O)CN1CCOCC1)C(=O)N[C@@H](Cc1ccccc1)C(=O)N[C@@H](CC(C)C)C(=O)[C@@]1(C)CO1 [Carfilzomib]", "cell viability of combination": 20.7},
      {"smiles": "CN1CCN(CCCN2c3ccccc3Sc3ccc(C(F)(F)F)cc32)CC1.Cl.Cl", "note": "[Trifluoperazine 2HCl] + CC(C)C[C@H](NC(=O)[C@H](CCc1ccccc1)NC(=O)CN1CCOCC1)C(=O)N[C@@H](Cc1ccccc1)C(=O)N[C@@H](CC(C)C)C(=O)[C@@]1(C)CO1 [Carfilzomib]", "cell viability of combination": 16.7},
      {"smiles": "CCOC(=O)c1c(CSc2ccccc2)n(C)c2cc(Br)c(O)c(CN(C)C)c12.Cl", "note": "[Arbidol HCl] + CC(C)C[C@H](NC(=O)[C@H](CCc1ccccc1)NC(=O)CN1CCOCC1)C(=O)N[C@@H](Cc1ccccc1)C(=O)N[C@@H](CC(C)C)C(=O)[C@@]1(C)CO1 [Carfilzomib]", "cell viability of combination": 22},
      {"smiles": "CN(C(=O)CN(CCO)CC(=O)N(C)C(C)(C)Cc1ccccc1)C(C)(C)Cc1ccccc1", "note": "[Oxethazaine] + CC(C)C[C@H](NC(=O)[C@H](CCc1ccccc1)NC(=O)CN1CCOCC1)C(=O)N[C@@H](Cc1ccccc1)C(=O)N[C@@H](CC(C)C)C(=O)[C@@]1(C)CO1 [Carfilzomib]", "cell viability of combination": 20.8},
      {"smiles": "CN(C)CC=CC(=O)Nc1cc2c(Nc3ccc(F)c(Cl)c3)ncnc2cc1OC1CCOC1", "note": "(stereo not given) [Afatinib (BIBW2992)] + CC(C)C[C@H](NC(=O)[C@H](CCc1ccccc1)NC(=O)CN1CCOCC1)C(=O)N[C@@H](Cc1ccccc1)C(=O)N[C@@H](CC(C)C)C(=O)[C@@]1(C)CO1 [Carfilzomib]", "cell viability of combination": 12.3},
      {"smiles": "Cl.O.O=C1Cc2cc(CCN3CCN(c4nsc5ccccc45)CC3)c(Cl)cc2N1", "note": "[Ziprasidone hydrochloride monohydrate] + CC(C)C[C@H](NC(=O)[C@H](CCc1ccccc1)NC(=O)CN1CCOCC1)C(=O)N[C@@H](Cc1ccccc1)C(=O)N[C@@H](CC(C)C)C(=O)[C@@]1(C)CO1 [Carfilzomib]", "cell viability of combination": 22.5},
      {"smiles": "COC(=O)NC(C(=O)N1CCCC1c1ncc(-c2ccc(-c3ccc(-c4cnc(C5CCCN5C(=O)C(NC(=O)OC)C(C)C)[nH]4)cc3)cc2)[nH]1)C(C)C", "note": "(stereo not given) + CC(C)C[C@H](NC(=O)[C@H](CCc1ccccc1)NC(=O)CN1CCOCC1)C(=O)N[C@@H](Cc1ccccc1)C(=O)N[C@@H](CC(C)C)C(=O)[C@@]1(C)CO1 [Carfilzomib]", "cell viability of combination": 25.3},
      {"smiles": "CC(NCCCc1cccc(C(F)(F)F)c1)c1cccc2ccccc12", "note": "(stereo not given) [Cinacalcet] + CC(C)C[C@H](NC(=O)[C@H](CCc1ccccc1)NC(=O)CN1CCOCC1)C(=O)N[C@@H](Cc1ccccc1)C(=O)N[C@@H](CC(C)C)C(=O)[C@@]1(C)CO1 [Carfilzomib]", "cell viability of combination": 19.5},
      {"smiles": "CC1(COc2ccc3c(c2)ncn3-c2ccc3cccc(N4CCC(N)CC4)c3n2)COC1", "note": "+ CC(C)C[C@H](NC(=O)[C@H](CCc1ccccc1)NC(=O)CN1CCOCC1)C(=O)N[C@@H](Cc1ccccc1)C(=O)N[C@@H](CC(C)C)C(=O)[C@@]1(C)CO1 [Carfilzomib]", "cell viability of combination": 64.3},
      {"smiles": "COc1cc2nccc(Oc3ccc(NC(=O)C4(C(=O)Nc5ccc(F)cc5)CC4)cc3)c2cc1OC.O=C(O)CC(O)C(=O)O", "note": "[Cabozantinib malate (XL184)] + CC(C)C[C@H](NC(=O)[C@H](CCc1ccccc1)NC(=O)CN1CCOCC1)C(=O)N[C@@H](Cc1ccccc1)C(=O)N[C@@H](CC(C)C)C(=O)[C@@]1(C)CO1 [Carfilzomib]", "cell viability of combination": 16.1},
      {"smiles": "CCOC(=O)C1=C(COCCN)NC(C)=C(C(=O)OC)C1c1ccccc1Cl.O=S(=O)(O)c1ccccc1", "note": "(stereo not given) [Amlodipine Besylate] + CC(C)C[C@H](NC(=O)[C@H](CCc1ccccc1)NC(=O)CN1CCOCC1)C(=O)N[C@@H](Cc1ccccc1)C(=O)N[C@@H](CC(C)C)C(=O)[C@@]1(C)CO1 [Carfilzomib]", "cell viability of combination": 16.5},
      {"smiles": "C=CC(=O)Nc1cc(Nc2nccc(-c3cn(C)c4ccccc34)n2)c(OC)cc1N(C)CCN(C)C", "note": "+ CC(C)C[C@H](NC(=O)[C@H](CCc1ccccc1)NC(=O)CN1CCOCC1)C(=O)N[C@@H](Cc1ccccc1)C(=O)N[C@@H](CC(C)C)C(=O)[C@@]1(C)CO1 [Carfilzomib]", "cell viability of combination": 17.5},
      {"smiles": "CC(C)CC(NC(=O)CNC(=O)c1cc(Cl)ccc1Cl)B(O)O", "note": "(stereo not given) + CC(C)C[C@H](NC(=O)[C@H](CCc1ccccc1)NC(=O)CN1CCOCC1)C(=O)N[C@@H](Cc1ccccc1)C(=O)N[C@@H](CC(C)C)C(=O)[C@@]1(C)CO1 [Carfilzomib]", "cell viability of combination": 9.5},
      {"smiles": "O=C(NN=Cc1ccc([N+](=O)[O-])o1)c1ccc(O)cc1", "note": "[Nifuroxazide] + CC(C)C[C@H](NC(=O)[C@H](CCc1ccccc1)NC(=O)CN1CCOCC1)C(=O)N[C@@H](Cc1ccccc1)C(=O)N[C@@H](CC(C)C)C(=O)[C@@]1(C)CO1 [Carfilzomib]", "cell viability of combination": 12.5},
      {"smiles": "COc1cccc2c1C(=O)c1c(O)c3c(c(O)c1C2=O)CC(O)(C(=O)CO)CC3OC1CC(N)C(O)C(C)O1.Cl", "note": "(stereo not given) [Epirubicin HCl] + CC(C)C[C@H](NC(=O)[C@H](CCc1ccccc1)NC(=O)CN1CCOCC1)C(=O)N[C@@H](Cc1ccccc1)C(=O)N[C@@H](CC(C)C)C(=O)[C@@]1(C)CO1 [Carfilzomib]", "cell viability of combination": 5.02},
      {"smiles": "COc1cccc2c1C(=O)c1c(O)c3c(c(O)c1C2=O)CC(O)(C(=O)CO)CC3OC1CC(N)C(O)C(C)O1.Cl", "note": "(stereo not given) [Doxorubicin (Adriamycin) HCl] + CC(C)C[C@H](NC(=O)[C@H](CCc1ccccc1)NC(=O)CN1CCOCC1)C(=O)N[C@@H](Cc1ccccc1)C(=O)N[C@@H](CC(C)C)C(=O)[C@@]1(C)CO1 [Carfilzomib]", "cell viability of combination": 7.61}
    ]}
  ]
}
